Reference: the supplement of paper PMC11732987, “Enantioselective OTUD7B fragment discovery through chemoproteomics screening and high-throughput optimisation” (Communications Chemistry, 2025)

What was measured:
Assay in all cases: log2 ratio of Biotin-Ahx-Ub-VS probe labelling (fragment/DMSO); higher = less target engagement (more negative = stronger competition), active = hit call of the paper (q ≤ 0.05, log2 ratio ≤ -1)
Settings in all cases: compound concentration: 200 uM; treatment time: 3 h
USP34 = USP34 (UniProt Q70CQ2)
Sequence of USP34 (Q70CQ2 whole entry, the tested form may be a part): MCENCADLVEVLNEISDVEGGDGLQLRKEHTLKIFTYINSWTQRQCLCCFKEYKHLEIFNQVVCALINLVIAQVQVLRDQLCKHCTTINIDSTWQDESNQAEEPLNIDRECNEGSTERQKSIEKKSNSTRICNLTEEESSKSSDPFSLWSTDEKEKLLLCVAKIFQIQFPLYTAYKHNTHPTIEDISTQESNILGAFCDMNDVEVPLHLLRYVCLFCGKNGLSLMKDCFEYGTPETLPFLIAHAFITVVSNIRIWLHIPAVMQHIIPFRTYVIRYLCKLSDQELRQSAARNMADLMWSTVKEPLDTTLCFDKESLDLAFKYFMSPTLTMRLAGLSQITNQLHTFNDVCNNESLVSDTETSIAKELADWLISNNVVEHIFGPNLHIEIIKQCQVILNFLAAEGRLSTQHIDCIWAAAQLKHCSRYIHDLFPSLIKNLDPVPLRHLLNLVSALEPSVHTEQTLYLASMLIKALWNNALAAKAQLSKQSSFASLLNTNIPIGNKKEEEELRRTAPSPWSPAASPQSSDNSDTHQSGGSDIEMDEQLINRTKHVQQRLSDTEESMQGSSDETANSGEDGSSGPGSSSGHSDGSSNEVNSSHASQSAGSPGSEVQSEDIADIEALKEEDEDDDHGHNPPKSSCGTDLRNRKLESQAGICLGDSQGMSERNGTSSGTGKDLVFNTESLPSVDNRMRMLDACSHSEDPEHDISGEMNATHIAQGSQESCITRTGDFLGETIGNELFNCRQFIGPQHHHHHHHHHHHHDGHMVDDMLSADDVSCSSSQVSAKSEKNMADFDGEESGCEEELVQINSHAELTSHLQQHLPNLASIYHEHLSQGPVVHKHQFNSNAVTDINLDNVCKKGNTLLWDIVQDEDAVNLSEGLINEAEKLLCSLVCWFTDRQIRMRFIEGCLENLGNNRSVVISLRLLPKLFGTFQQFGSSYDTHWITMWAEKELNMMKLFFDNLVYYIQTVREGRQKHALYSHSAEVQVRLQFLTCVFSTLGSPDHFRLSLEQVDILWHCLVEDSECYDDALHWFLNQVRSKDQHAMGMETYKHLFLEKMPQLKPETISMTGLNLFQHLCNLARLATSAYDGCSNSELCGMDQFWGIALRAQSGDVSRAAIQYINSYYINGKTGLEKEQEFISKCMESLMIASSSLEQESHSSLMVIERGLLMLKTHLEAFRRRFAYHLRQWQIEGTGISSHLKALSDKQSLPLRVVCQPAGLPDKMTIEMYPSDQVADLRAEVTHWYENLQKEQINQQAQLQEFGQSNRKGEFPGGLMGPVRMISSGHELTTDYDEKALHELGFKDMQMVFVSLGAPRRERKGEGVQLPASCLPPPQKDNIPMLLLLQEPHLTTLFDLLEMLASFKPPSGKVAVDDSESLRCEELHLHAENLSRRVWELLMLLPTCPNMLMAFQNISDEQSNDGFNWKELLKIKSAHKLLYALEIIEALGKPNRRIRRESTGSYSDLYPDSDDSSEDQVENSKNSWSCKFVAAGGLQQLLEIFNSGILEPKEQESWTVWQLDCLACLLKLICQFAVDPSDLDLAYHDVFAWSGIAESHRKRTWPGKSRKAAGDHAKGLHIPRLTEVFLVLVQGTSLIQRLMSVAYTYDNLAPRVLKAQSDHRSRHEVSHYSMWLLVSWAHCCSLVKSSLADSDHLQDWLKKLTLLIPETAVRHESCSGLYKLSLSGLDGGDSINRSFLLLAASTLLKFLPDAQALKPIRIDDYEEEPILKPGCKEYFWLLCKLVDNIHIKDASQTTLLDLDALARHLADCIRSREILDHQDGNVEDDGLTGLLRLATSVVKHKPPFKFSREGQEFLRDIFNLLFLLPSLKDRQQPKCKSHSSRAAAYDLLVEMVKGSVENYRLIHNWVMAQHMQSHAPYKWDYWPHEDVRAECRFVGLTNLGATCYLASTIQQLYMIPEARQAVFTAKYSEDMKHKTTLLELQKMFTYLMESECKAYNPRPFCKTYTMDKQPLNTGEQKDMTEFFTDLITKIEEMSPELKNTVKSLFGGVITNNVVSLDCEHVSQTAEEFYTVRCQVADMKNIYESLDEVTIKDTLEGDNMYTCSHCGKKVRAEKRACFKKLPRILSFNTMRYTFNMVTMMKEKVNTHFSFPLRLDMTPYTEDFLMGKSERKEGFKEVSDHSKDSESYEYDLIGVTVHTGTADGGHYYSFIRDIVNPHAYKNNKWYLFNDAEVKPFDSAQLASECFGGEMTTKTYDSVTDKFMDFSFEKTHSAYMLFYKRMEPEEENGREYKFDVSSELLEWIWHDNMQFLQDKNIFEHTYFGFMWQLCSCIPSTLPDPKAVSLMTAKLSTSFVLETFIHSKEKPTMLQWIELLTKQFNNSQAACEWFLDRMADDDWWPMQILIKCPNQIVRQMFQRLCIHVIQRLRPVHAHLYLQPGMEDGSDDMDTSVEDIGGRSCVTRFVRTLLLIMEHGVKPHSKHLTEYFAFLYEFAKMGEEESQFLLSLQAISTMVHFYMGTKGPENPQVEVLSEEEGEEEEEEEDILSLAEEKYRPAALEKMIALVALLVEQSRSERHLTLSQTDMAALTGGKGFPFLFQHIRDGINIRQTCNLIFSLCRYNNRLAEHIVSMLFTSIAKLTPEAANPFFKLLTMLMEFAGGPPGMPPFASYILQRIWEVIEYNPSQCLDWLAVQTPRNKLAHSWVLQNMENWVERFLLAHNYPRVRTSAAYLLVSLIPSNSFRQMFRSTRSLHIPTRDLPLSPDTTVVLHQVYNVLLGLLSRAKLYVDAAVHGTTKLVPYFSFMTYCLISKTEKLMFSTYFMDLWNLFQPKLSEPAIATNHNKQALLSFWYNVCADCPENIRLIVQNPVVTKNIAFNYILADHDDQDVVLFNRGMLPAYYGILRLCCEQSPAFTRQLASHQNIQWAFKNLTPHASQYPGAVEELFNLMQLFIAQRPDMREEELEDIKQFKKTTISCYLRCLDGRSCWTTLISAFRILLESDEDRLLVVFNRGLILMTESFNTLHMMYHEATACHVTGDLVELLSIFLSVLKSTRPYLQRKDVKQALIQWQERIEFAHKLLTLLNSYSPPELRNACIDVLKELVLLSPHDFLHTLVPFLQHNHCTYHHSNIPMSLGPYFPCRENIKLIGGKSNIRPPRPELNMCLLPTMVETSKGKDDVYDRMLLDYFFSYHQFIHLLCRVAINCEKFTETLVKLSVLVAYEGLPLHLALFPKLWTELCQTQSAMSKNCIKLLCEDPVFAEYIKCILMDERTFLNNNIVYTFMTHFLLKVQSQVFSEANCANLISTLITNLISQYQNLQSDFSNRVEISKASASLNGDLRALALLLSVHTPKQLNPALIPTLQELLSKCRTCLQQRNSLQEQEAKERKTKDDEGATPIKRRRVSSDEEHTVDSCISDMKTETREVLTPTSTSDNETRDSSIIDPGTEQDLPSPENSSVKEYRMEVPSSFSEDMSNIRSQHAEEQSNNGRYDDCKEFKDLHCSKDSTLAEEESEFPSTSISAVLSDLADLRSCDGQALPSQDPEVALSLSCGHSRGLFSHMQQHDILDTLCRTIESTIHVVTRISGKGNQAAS
How it was run: (§1)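 Labelled DUBs from HEK293T lysate were NeutrAvidin-enriched, digested with LysC and trypsin, and run by diaPASEF LC-MS/MS. Before that, each 495 µg sample in Tris/CHAPS/IGEPAL buffer with protease inhibitors was treated in triplicate with fragment at 200 µM or vehicle for 3 h, then with Biotin-Ahx-Ub-VS at 0.5 µM final for 1 h. Values are average log2 ratios of fragment over vehicle by unpaired t-test, based on global-median-normalised Spectronaut label-free quantities from proteins with ≥2 unique peptides.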

USP36 = target: T1, USP36 (UniProt Q9P275)
T1 sequence (whole entry): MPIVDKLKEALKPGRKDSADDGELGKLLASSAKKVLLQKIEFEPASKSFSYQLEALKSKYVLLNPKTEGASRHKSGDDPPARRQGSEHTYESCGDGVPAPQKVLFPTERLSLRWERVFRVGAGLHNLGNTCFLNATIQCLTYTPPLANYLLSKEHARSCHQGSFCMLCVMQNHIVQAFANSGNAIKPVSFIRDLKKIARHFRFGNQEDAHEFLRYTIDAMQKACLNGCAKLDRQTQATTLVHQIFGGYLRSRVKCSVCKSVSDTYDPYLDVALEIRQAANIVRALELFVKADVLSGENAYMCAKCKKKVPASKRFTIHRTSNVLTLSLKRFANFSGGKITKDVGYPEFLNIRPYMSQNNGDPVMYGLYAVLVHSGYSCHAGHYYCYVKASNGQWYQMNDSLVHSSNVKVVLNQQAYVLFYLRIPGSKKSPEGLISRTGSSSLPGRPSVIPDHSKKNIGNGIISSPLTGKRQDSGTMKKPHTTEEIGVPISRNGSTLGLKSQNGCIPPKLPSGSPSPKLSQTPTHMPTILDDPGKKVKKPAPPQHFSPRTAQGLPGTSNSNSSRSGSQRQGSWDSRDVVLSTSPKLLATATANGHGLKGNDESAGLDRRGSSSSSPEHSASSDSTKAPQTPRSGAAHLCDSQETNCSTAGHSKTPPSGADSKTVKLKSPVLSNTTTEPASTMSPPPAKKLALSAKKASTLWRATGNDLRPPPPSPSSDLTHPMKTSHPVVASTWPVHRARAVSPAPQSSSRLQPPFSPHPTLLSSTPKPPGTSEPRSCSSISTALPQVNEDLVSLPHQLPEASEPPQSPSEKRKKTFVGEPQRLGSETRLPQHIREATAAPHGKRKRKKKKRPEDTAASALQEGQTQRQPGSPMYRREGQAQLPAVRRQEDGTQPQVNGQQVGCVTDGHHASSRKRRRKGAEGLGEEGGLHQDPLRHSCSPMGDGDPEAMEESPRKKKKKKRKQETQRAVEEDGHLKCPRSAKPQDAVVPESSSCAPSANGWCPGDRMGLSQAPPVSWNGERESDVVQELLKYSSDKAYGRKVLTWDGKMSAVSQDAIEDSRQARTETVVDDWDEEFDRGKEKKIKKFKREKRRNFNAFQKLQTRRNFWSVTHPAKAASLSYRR
How it was run: as §1

USP38 = target: T2, USP38 (UniProt Q8NB14)
T2 sequence (whole entry): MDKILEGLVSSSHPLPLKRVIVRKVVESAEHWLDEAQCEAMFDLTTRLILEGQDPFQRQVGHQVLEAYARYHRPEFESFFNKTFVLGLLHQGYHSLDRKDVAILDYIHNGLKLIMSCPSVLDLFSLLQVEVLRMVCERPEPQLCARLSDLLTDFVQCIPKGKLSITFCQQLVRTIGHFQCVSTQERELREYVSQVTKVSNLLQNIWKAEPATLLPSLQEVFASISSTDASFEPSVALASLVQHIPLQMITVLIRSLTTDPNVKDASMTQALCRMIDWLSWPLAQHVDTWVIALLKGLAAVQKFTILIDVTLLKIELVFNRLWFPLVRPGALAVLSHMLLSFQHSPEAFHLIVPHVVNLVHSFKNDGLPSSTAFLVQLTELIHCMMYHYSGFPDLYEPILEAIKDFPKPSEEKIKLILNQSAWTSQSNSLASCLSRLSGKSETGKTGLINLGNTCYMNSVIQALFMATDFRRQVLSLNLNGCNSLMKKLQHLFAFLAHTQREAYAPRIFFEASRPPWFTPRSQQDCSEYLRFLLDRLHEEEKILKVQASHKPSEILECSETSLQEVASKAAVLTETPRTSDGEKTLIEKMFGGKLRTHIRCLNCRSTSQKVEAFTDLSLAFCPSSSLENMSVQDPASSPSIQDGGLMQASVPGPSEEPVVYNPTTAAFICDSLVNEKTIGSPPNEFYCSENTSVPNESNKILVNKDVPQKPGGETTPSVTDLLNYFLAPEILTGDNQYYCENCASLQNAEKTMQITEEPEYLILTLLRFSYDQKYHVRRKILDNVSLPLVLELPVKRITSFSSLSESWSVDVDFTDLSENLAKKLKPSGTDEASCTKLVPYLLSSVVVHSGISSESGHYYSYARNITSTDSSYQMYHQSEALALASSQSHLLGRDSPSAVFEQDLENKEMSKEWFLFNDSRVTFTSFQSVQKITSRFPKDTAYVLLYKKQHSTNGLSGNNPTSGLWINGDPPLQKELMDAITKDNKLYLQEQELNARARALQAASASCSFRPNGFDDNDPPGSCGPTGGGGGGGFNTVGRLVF
How it was run: as §1

USP39 = target: T3, USP39 (UniProt Q53GS9)
T3 sequence (whole entry): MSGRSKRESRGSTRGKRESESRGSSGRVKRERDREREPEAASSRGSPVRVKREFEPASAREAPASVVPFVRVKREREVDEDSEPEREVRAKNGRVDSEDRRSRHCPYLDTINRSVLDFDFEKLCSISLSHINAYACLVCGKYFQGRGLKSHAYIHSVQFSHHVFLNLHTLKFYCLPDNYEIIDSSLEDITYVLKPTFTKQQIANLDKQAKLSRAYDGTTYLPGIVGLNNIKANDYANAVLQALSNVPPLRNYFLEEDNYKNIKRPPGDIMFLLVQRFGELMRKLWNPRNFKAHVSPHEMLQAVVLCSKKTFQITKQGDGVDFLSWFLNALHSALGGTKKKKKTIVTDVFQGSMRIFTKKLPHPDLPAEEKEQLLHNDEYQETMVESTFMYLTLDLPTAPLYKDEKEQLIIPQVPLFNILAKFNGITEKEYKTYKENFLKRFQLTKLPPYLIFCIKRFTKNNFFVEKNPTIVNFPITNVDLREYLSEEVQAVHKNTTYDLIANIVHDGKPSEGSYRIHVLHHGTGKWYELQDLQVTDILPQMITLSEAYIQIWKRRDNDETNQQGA
How it was run: as §1

USP4 = target: T4, USP4 (UniProt Q13107)
T4 sequence (whole entry): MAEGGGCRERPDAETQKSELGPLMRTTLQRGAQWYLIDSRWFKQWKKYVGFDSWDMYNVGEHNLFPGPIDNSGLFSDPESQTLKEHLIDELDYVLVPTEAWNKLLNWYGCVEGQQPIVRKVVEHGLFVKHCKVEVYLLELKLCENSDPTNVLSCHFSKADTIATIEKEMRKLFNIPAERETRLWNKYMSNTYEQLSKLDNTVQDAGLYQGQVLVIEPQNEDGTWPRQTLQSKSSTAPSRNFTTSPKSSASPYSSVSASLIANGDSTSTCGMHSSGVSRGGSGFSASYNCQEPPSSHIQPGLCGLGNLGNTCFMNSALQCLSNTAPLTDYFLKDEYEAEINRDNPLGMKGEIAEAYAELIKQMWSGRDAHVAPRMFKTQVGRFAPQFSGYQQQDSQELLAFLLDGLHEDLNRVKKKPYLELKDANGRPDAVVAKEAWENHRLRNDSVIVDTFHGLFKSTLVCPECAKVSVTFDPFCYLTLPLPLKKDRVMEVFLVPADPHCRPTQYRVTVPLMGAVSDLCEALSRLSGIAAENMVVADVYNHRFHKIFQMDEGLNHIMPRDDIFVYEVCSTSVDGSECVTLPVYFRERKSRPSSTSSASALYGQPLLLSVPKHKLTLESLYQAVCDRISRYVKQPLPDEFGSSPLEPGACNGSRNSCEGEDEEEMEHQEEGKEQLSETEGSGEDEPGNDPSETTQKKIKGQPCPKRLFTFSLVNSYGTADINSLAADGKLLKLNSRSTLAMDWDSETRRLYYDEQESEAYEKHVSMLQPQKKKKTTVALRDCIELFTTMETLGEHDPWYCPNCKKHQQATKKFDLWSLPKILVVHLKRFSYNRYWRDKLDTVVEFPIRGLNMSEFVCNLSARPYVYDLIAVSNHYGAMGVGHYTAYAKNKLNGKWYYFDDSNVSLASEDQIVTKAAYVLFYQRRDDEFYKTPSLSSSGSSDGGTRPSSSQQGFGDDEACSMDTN
How it was run: as §1

Measured: log2 ratio of Biotin-Ahx-Ub-VS probe labelling

Cc1conc1C1CN(C(=O)CCl)C1
inactive: USP34 -0.684 | USP36 -0.258 | USP38 -0.799 | USP39 0.247 | USP4 -0.913
